Shown are actives, neighbours in structure and some others; about 2.1% of the full set was active somewhere.
GSIS activator: primary screen for activators of insulin secretion dependent on glucose, INS-1E cells, GLuc reporter luminescence. activation, % at 16.6 µM. hit rate 0.61% among 370,000. INS-1E GLuc reporter insulin secretion, 2-3 h;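 active = lowest replicate activation of at least 40%, so every replicate reaches that level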;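 also: 0% = median of neutral control wells and 100% = median of IBMX positive control wells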
PGC1a acetyl inh: PGC1a acetylation modulation, inhibitor mode; U2OS PGC1a acetylation, AlphaScreen anti-acetyl-lysine; with virally co-expressed GCN5 acetyltransferase; inhibition, % at 15.6 µM; hit rate 0.17% among 350,000; AID 651687;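 active = every replicate shows inhibition of at least 40%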;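 also: 0% = neutral control wells and 100% = positive control wells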
NSD2 HMT inh: inhibitors of human histone methyltransferase NSD2 | NSD2 peptide methylation, AlphaScreen, 120 min | inhibition, % at 12.5 µM | hit rate 0.54% among 310,000; in the data active = inhibition above about 50%
HIV Env fusion: HIV envelope-mediated fusion inhibition | HeLa-JRFL Env/CEM21 cell fusion, luciferase | inhibition, % at 12.3 µM | hit rate 1.1% among 360,000;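 active = mean replicate inhibition score of at least 50 and every replicate individually at or above 50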;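 also: 0% = plate neutral controls and 100% = maraviroc near 300 nM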
AF4-AF9 inh: inhibitors of human MLL-AF4/AF9 interaction; hit rate 0.47% among 350,000; inhibition, % at 10 µM; AlphaScreen, biotin-AF4 peptide binding to FLAG-AF9; AID 651704;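 active = every replicate reaching a set inhibition limit, whatever the replicate mean, cut at about 25% in these data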;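 also: 0% = plate neutral control median and 100% = total signal loss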
Target sequence (P42568 whole entry, looked up): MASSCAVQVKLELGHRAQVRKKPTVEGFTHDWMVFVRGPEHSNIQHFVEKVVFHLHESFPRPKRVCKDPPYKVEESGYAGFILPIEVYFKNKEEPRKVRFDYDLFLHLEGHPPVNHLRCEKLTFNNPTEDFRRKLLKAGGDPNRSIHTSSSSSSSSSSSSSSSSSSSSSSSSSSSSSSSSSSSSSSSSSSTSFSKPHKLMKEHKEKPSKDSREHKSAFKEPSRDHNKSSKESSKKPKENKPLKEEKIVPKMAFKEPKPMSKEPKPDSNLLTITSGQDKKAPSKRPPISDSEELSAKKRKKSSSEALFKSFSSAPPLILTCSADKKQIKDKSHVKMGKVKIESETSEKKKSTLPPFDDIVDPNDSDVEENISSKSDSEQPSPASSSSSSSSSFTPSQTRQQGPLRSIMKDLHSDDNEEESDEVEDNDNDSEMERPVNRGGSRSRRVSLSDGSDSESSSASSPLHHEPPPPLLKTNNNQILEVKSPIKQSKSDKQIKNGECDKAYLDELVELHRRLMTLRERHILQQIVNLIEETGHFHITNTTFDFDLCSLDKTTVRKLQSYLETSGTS
* = called active by the depositor; u = inconclusive; x = not tested or not shown; ! = not confirmed by another sample; [ ] = another dose, or the depositor's remark.

SMILES	GSIS activator	PGC1a acetyl inh	NSD2 HMT inh	HIV Env fusion	AF4-AF9 inh
CCOc1ccc(-c2cccc(NS(=O)(=O)c3ccccc3[N+](=O)[O-])c2)nn1	29	-9	17	94*	-2
Cc1cccc(C)c1NC(=O)N1CCN(c2nc3ccccc3s2)CC1	x	0	0	72*	x
Cc1nn2c(nc(N3CCCCC3)c3ccccc32)c1C=O	-6	10	-22	-5	-7
CCOc1ccc(OCC(O)CNC2CCN(Cc3ccccc3)CC2)cc1 (centres undefined)	28	-5	7	2	x
C[C@@H]1CN([C@@H](C)CO)C(=O)CCCn2nncc2CO[C@H]1CN(C)Cc1ccccc1	41*!	-1	x	-36	0
COc1cccc2c1C(=O)c1c(O)c3c(c(O)c1C2=O)CC(O)(C(C)=O)CC3OC1CC(N(C)C)C(O)C(C)O1 (centres undefined)	-14	u	28	58*	14
COc1ccc(CCC(C)NCc2cc(OC)cc(OC)c2)cc1 (centres undefined)	-6	-18	1	71*	2
O=C(C[C@H]1C=C[C@@H](NC(=O)Nc2ccccc2F)[C@@H](CO)O1)NCc1ccc(Cl)cc1	-10	4	x	72*[16.7 µM]	0
Cc1ccc(S(=O)(=O)N(C)C[C@H]2Oc3ccc(NC(=O)CCCCCC(=O)Nc4ccccc4N)cc3CC(=O)N([C@H](C)CO)C[C@H]2C)cc1	17	-5	x	30[16.7 µM]	0
COC(=O)[C@H]1[C@H](CO)[C@H]2Cn3c(ccc(-c4ccc(OC)cc4)c3=O)[C@H]2N1S(C)(=O)=O	-2	3	x	x	x
CN1CCC(N(C)C(=O)c2ccc(Cl)c(S(=O)(=O)N3CCCCC3)c2)CC1	1	8	3	1	-3
CCOC(=O)C1=CCN(S(=O)(=O)c2ccccc2Br)C1c1cccc(C)c1 (centres undefined)	x	-32	x	x	-1
OCCN1CCN(CC/C=C2/c3ccccc3Sc3ccc(C(F)(F)F)cc32)CC1	32	-24	x	29	27*
Cc1ccc(O)c(/C=N/NC(=O)CN2CCCC2)c1	x	84*	-3	-8	0
COC(CN(C(=O)CCl)C(C(=O)NC1CCCCC1)c1ccccc1C)OC (centres undefined)	-18	x	4	59*	3
O=C(NCCN1CCNCC1)c1ccccn1	x	3	-3	-140	x
C[C@@H]1CN([C@H](C)CO)C(=O)c2cc(NC(=O)Cc3ccccc3)ccc2O[C@H]1CN(C)C	20	-1	x	x	-2
CC(C)c1ccc(OCc2cccc(C(=O)N/N=C/c3cccnc3)c2)cc1	-7	3	-4	x	14
O=C(NCCc1ccccc1)c1ccc2c(c1)OCCO2	x	x	x	92*	-16
Cc1ccc(NC(=O)Cc2cn(C)c3ccccc23)cc1F	-19	x	4	1	2
O=C(Nc1nncs1)C1c2ccccc2Oc2ccccc21	-23	x	1	59*	x
C[C@H](CO)N1C[C@H](C)[C@H](CN(C)S(=O)(=O)c2ccc(F)cc2)Oc2ccc(NS(=O)(=O)c3ccccc3)cc2CC1=O	-3	1	x	86*[16.7 µM]	x
COCCNc1nc2c(c(=O)n(Cc3ccccc3F)c(=O)n2C)n1C	-17	x	0	1	4
COc1cc(C(=O)NC(=S)N(C)Cc2ccccc2)cc(OC)c1OC	-2	6	2	4	-2
Cc1ccc(NC(=O)c2ccc(OCC3CCCO3)cc2)cc1Cl (centres undefined)	-2	x	1	70*	2
SMILES	GSIS activator	PGC1a acetyl inh	NSD2 HMT inh	HIV Env fusion	AF4-AF9 inh
CCC(Sc1nc(-c2ccccc2)c(-c2ccccc2)[nH]1)C(=O)O (centres undefined)	67*	-5	2	-14	-1
CCOC(=O)c1nc(NCc2cccnc2)c2ccccc2n1	46*	x	-2	-12	x
CC1=C/C(=N\NC(=S)NCc2ccccc2)CC1	-5	3	4	-22	5
CN(Cc1ccccc1)c1ncnc2[nH]ncc12	40*	15	2	x	3
COC(=O)c1ccc(COn2c(=O)c(C)[n+]([O-])c3ccccc32)cc1	x	4	-1	-167	x
COc1ccc(Nc2ccnc3ccccc23)cc1	x	51*	0	x	x
O=C(COC(=O)Cn1cnc2ccccc21)NCCc1ccc(Cl)cc1	x	-4	-1	-35	x
COc1ccc2c3c(n(C)c2c1)[C@@H](CO)N(C(=O)C1CCOCC1)CC31CCN(Cc2cccc(F)c2)CC1	-24	x	x	70*[16.7 µM]	-1
Cc1ccccc1-c1nc(CN2CCC(C(=O)NCCC3=CCCCC3)CC2)c(C)o1	x	-9	3	73*	x
Cc1ccnc(NC(=O)C2CCN(S(=O)(=O)c3cccc(C(F)(F)F)c3)CC2)c1	-33	x	-6	-30	0
CC(C)CSc1nc2c(c(=O)[nH]c(=O)n2C)n1CCc1ccccc1	71*	-11	-2	x	x
Cc1ccc(/C=N/n2c(-c3cccnc3)n[nH]c2=S)s1	40*	x	4	-11	x
O=C(CC(c1ccccc1)c1ccco1)N1CCOCC1 (centres undefined)	49*	4	1	x	x
O=C(Nc1ccc(Oc2ccccc2)cc1)N[C@@H](Cc1ccccc1)C(=O)O	-14	x	-1	-1	-2
O=C(c1ccco1)N1CCCC(c2nc(-c3ccc(S(=O)(=O)NCc4ccccc4)cc3)no2)C1 (centres undefined)	x	3	-4	65*	x
COc1ccc2c3c(n(C)c2c1)[C@H](CO)N(C(=O)C1CCOCC1)CC31CN(Cc2cccc(F)c2)C1	20	x	x	x	x
COc1cc(C(=O)C(=O)c2ccc(O)c(OC)c2)ccc1O	43*	2	1	-4	1
CCN(c1ccccc1)S(=O)(=O)c1cc(OC)ccc1OC	30	-37	0	-38	x
COc1ccc(CCNS(=O)(=O)c2ccc3c(c2)NC(=O)CO3)cc1OC	-1	-22	-1	-33	1
O=C(C[C@H]1C=C[C@@H](NS(=O)(=O)c2ccccc2F)[C@@H](CO)O1)NCCCN1CCOCC1	2	-3	x	x	0
COc1ccc([C@@H]2[C@@H]3C(=O)N(C(C)(C)C)C(=O)[C@@H]3[C@]3(CC(C)C)C(=O)N(c4ccc(C(F)(F)F)cc4)C(=O)N23)cc1	3	x	x	109*	-1
CC(Oc1ccc2ccccc2c1)C(=O)N/N=C/c1cccnc1 (centres undefined)	11	-3	1	-1	2
Cc1ccc(C(=O)O)cc1NC(=S)NC(=O)c1ccc(COc2ccccc2)cc1	-19	x	45	-16	-1
CC(CNC(=O)Cn1ccc2cc(S(=O)(=O)N3CCCC3)ccc21)c1ccccc1 (centres undefined)	8	-5	-5	45	-1
CCOC(=O)C1=C[C@@H](C(C)(C)C)N(S(=O)(=O)c2ccc([N+](=O)[O-])cc2)[C@H]1c1cccc(Cl)c1	-1	x	x	71*	10
C[C@@H]1CCCCO[C@H](CN(C)S(=O)(=O)c2ccc(F)cc2)[C@@H](C)CN([C@H](C)CO)C(=O)c2cc(NC(=O)Nc3ccc4c(c3)OCO4)ccc2O1	-1	5	x	-4[16.7 µM]	1
C[C@H](CO)N1C[C@H](C)[C@H](CN(C)C(=O)C2CCCCC2)Oc2ncc(C#CCc3ccccc3)cc2C1=O	8	-12	x	-1[16.7 µM]	-1
O=C(/C=C/c1cccnc1)/C=C/c1cccnc1	2	81*	21	2	-28
